# Assay results: PubChem BioAssay
# The source made the active and inactive calls.
# Assays:
# [1] = tested on: Plasmodium falciparum Sir2 (PF13_0152, Sir2A); assay: pfSir2 binders on small-molecule microarrays, primary screen, biochemical, small-molecule microarray, 635 nm fluorescence (AID 1098); conditions: small-molecule microarray binding, fluorescence 635 nm; higher = more signal;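 also: score merges spot fluorescence intensity with its signal-to-noise ratio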
# [2] = small-molecule microarray binders of probe aDKK1, primary screen, biochemical, biotinylated probe, 635/667 nm fluorescence (AID 1099); conditions: higher = more signal;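 also: score merges 667nm spot fluorescence with signal to noise across triplicate slides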
# [3] = small-molecule microarray binders of probe aCHRDL2, primary screen, biochemical, biotinylated probe, 635/667 nm fluorescence (AID 1100); conditions: higher = more signal
# [4] = splicing luciferase reporter signal modulators, primary screen, spliceosome inhibition project, cell-based, HEK293, splice +/- reporter (AID 1101); conditions: luminescence, 24 h, higher = more signal, called active from +8 up or from −8 down;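 also: HEK293 cells carrying a splicing-competent luciferase reporter gene; test concentration not given here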
# [5] = molecular target: Fibroblast growth factor 10 (Homo sapiens) (UniProt O15520); assay: FGF10 binders on small-molecule microarrays, primary screen, biochemical, small-molecule microarray, 635 nm fluorescence (AID 1102); conditions: FGF10 binding, fluorescence 635 nm, higher = more signal
# Fibroblast growth factor 10 (Homo sapiens), sequence (O15520 whole entry, looked up): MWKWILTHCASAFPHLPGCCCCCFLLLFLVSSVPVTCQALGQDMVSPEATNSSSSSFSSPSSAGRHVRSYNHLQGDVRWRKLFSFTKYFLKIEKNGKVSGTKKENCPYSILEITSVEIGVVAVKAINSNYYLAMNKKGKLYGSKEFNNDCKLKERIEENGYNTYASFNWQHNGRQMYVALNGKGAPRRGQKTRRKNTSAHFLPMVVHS
# [6] = tested on: glycogen synthase kinase-3 (GSK3A per assay name; protocol says GSK3B); assay: GSK3 binders on small-molecule microarrays, primary screen, biochemical, small-molecule microarray, 635 nm fluorescence, GSK3A (AID 1103); conditions: small-molecule microarray binding, fluorescence 635 nm; higher = more signal; also: the record names both GSK3A and GSK3B
# [7] = molecular target: Epidermal growth factor receptor (Homo sapiens) (UniProt P00533); assay: EGFR binders on small-molecule microarrays, primary screen, biochemical, small-molecule microarray, 635 nm fluorescence (AID 1104); conditions: EGFR binding, higher = more signal;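 also: score merges 667 nm emission intensity with spot signal to noise over triplicate slides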
# Epidermal growth factor receptor (Homo sapiens), sequence (P00533 whole entry, looked up): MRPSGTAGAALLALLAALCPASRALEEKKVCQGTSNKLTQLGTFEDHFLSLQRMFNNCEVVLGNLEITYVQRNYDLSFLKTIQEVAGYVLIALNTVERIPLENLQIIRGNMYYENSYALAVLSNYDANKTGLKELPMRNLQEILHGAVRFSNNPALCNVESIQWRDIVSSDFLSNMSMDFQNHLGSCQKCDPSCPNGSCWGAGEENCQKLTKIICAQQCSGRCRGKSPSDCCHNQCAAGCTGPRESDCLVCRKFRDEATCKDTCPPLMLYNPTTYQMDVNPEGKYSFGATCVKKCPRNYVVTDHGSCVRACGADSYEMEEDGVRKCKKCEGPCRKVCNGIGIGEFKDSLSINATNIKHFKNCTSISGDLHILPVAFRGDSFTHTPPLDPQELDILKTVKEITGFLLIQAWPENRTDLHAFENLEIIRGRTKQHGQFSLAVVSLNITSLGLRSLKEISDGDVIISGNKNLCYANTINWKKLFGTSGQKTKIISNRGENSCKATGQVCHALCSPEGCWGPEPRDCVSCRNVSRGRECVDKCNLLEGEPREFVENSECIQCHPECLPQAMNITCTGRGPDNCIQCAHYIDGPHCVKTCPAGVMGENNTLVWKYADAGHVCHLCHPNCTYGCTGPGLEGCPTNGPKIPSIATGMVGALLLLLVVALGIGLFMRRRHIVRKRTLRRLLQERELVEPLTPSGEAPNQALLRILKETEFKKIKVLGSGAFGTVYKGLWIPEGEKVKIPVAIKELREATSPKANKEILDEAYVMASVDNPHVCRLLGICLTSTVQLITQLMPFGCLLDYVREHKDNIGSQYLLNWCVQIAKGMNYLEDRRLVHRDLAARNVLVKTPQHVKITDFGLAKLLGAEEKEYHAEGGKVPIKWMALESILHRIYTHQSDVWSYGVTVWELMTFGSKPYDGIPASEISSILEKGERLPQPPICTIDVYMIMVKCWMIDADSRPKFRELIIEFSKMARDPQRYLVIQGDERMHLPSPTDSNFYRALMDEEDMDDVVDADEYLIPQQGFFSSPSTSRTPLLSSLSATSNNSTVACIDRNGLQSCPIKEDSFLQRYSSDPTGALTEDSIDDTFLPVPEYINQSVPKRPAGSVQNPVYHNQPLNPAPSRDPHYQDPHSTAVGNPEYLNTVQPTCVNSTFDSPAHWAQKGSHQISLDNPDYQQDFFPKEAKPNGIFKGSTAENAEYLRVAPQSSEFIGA
# [8] = molecular target: Follistatin-related protein 3 (Homo sapiens) (UniProt O95633); assay: FSTL3 binders on small-molecule microarrays, primary screen, biochemical, small-molecule microarray, 635 nm fluorescence (AID 1105); conditions: FSTL3 binding, higher = more signal;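 also: score merges emission near 667 nm and signal to noise per printed spot across three slides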
# Follistatin-related protein 3 (Homo sapiens), sequence (O95633 whole entry, looked up): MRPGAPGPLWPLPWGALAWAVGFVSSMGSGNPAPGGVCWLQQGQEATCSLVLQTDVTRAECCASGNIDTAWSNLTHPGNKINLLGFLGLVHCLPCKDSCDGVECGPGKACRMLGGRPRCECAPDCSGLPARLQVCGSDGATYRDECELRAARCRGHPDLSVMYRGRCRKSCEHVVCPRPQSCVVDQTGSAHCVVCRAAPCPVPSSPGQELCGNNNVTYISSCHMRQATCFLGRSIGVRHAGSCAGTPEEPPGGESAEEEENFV
# [9] = molecular target: Dickkopf-related protein 1 (Homo sapiens) (UniProt O94907); assay: DKK1 binders on small-molecule microarrays, primary screen, biochemical, small-molecule microarray, 635 nm fluorescence scan (AID 1106); conditions: DKK1 binding, higher = more signal;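 also: score merges emission near 667 nm with signal to noise over three replicate slides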
# Dickkopf-related protein 1 (Homo sapiens), sequence (O94907 whole entry, looked up): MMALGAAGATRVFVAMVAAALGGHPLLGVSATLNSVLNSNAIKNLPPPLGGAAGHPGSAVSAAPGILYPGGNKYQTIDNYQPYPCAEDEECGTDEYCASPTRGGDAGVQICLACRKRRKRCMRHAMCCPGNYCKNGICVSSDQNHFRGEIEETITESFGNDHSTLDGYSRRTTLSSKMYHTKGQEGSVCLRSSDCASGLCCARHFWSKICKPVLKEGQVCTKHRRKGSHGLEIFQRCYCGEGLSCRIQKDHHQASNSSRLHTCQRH
# [10] = tested on: Inhibin beta A chain (activin A); assay: INHBA (activin A) binders on microarrays, primary screen, biochemical, small-molecule microarray, 635 nm fluorescence scan (AID 1107); conditions: small-molecule microarray binding, higher = more signal;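 also: mouse activin A protein probed at 4.33 µg/mL on printed slides; score merges bound-protein fluorescence near 667 nm with spot signal-to-noise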
# [11] = tested on: Human papillomavirus type 1a protein E7 (residues 44-93); assay: HPV1a E7 fragment binders on microarrays, primary screen, biochemical, small-molecule microarray, residues 44-93, 635 nm fluorescence (AID 1108); conditions: small-molecule microarray binding, fluorescence 635 nm; higher = more signal;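 also: E7 fragment applied at 1 µg/mL in TBST for 1 h at 4 C; score combines spot fluorescence with its signal to noise ratio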
# [12] = modulators of HCV replicon luciferase signal, primary screen, HCV replication inhibitor project, Huh7 cells, luciferase reporter (AID 1109); conditions: 48 h, higher = more signal;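 also: huh7 hepatoma cells harbouring a luciferase neomycin HCV replicon reporter; luciferase luminescence as measure of HCV replicon replication; test concentration not given here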
# [13] = molecular target: Left-right determination factor 2 (Homo sapiens) (UniProt O00292); assay: LEFTY2 binders on small-molecule microarrays, primary screen, biochemical, small-molecule microarray, 635 nm fluorescence scan (AID 1110); conditions: LEFTY2 binding, higher = more signal
# Left-right determination factor 2 (Homo sapiens), sequence (O00292 whole entry, looked up): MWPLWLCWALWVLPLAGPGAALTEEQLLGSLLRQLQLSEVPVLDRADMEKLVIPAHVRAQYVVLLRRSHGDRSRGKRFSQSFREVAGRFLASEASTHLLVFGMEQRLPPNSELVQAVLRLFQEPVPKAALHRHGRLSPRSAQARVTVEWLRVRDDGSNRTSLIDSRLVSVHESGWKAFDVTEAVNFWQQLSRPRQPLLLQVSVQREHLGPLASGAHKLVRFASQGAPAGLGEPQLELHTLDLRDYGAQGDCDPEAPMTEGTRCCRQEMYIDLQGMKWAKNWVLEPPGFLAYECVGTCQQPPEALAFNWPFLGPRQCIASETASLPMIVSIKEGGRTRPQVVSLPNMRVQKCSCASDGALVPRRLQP
# [14] = molecular target: Calmodulin-1 (Homo sapiens) (UniProt P0DP23); assay: CALM1 binders on microarrays, EGTA buffer, profiling panel, biochemical, small-molecule microarray, Cy5-labelled CALM1 (AID 1111); conditions: Cy5-CALM1 binding fluorescence, higher = more signal;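 also: labelled calmodulin applied in Tris saline Tween buffer holding calcium plus EGTA and DTT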
# [15] = molecular target: Calmodulin-1 (Homo sapiens) (UniProt P0DP23); assay: calcium-bound CALM1 binders on microarrays, profiling panel, artefact control for SMM control-protein annotation, biochemical, small-molecule microarray, Cy5-labelled CALM1, plus calcium (AID 1112); conditions: Cy5-CALM1 binding fluorescence, higher = more signal;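 also: score merges spot fluorescence with signal to noise from triplicate slides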
# [16] = small-molecule microarray binders of probe aWnt5a, primary screen, biochemical, biotinylated probe, 635/667 nm fluorescence (AID 1113); conditions: higher = more signal;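 also: score merges 667 nm fluorescence intensity with signal-to-noise per printed feature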
# [17] = small-molecule microarray binders of probe aShh, primary screen, biochemical, biotinylated probe, 635/667 nm fluorescence (AID 1114); conditions: higher = more signal;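 also: probe is biotin-labelled aShh protein from a stem cell growth factor screen; measures binding of labelled protein to compounds printed on the slide; score merges feature fluorescence at 667 nm with signal-to-noise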
# [18] = small-molecule microarray binders of probe aNog, primary screen, biochemical, biotinylated probe, 635/667 nm fluorescence (AID 1115); conditions: higher = more signal;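 also: probe is biotinylated aNog protein used at 0.15 µg/mL for 1 h at 4 C; z-score combines 667 nm fluorescence of each spot with its signal to noise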
# [19] = molecular target: Torsin-1A-interacting protein 1 (Homo sapiens) (UniProt Q5JTV8); assay: LAP1 binders from COS7 cell lysate, primary screen, small-molecule microarray, 635/667 nm fluorescence (AID 1116); conditions: COS7-hLAP1 lysate binding, 635 nm fluorescence, higher = more signal
# Torsin-1A-interacting protein 1 (Homo sapiens), sequence (Q5JTV8 whole entry, looked up): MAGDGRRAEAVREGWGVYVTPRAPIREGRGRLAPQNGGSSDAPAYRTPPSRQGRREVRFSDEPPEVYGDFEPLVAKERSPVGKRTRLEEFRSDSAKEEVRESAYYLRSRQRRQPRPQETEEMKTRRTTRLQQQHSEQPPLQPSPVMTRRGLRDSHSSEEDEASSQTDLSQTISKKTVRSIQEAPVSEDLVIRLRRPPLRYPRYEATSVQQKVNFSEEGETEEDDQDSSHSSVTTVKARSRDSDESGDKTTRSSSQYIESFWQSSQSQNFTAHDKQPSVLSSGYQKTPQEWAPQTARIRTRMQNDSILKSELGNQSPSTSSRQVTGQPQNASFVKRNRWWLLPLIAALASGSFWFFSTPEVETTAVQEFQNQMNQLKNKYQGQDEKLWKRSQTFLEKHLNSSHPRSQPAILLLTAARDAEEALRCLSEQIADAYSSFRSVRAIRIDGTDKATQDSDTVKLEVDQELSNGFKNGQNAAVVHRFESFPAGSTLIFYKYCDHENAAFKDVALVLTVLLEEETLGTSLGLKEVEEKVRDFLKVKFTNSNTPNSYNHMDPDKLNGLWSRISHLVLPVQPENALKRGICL
# [20] = molecular target: Alpha-bungarotoxin (Bungarus multicinctus) (UniProt P60615); assay: alpha-bungarotoxin binders on microarray, profiling panel, artefact control for SMM control protein annotation, biochemical, small-molecule microarray, Alexa647 label, 635/667 nm fluorescence (AID 1117); conditions: alpha-BTX-A647 binding fluorescence, higher = more signal
# Alpha-bungarotoxin (Bungarus multicinctus), sequence (P60615 whole entry, looked up): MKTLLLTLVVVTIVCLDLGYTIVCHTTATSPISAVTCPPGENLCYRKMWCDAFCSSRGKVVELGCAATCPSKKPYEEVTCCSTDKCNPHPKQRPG
Structure (SMILES),composite z-score [1],composite z-score [2],composite z-score [3],z-score [4],composite z-score [5],composite z-score [6],composite z-score [7],composite z-score [8],composite z-score [9],composite z-score [10],composite z-score [11],z-score [12],composite z-score [13],composite z-score [14],composite z-score [15],composite z-score [16],composite z-score [17],composite z-score [18],composite z-score [19],composite z-score [20]
CO[C@H]1O[C@H](CO)[C@@H](OC(=O)Nc2ccc3c(c2)OCO3)[C@H](OC(=O)Nc2ccc3c(c2)OCO3)[C@@H]1OC(=O)Nc1ccc2c(c1)OCO2,1.33,0.203,0.195,-0.714 (inactive),1.39,1.23,0.273,1.41,0.378,0.762,1.49,0.158,0.472,1.88,-0.745,0.0618,0.313,0.909,1.25,1.7
CCOC(=O)C[C@H]1[C@H](OC(=O)c2cc3ccccc3oc2=O)[C@@H](NC(=O)CC(C)C)c2cc(OCCCO)ccc2N1C(=O)c1ccc2ccccc2n1,0.342,-0.12,-0.53,0.0136 (inactive),1.32,0.998,0.548,1.14,0.409,0.413,1.05,-0.359,0.643,-0.134,-0.35,-0.152,-0.154,-0.143,0.0785,0.643
CCCC=C(CCC)[C@@H](NS(=O)(=O)CC12CCC(CC1=O)C2(C)C)c1ccc(C(=O)OC)cc1 (stereo not given in full),0.765,0.615,0.143,-0.422 (inactive),0.5,0.233,0.273,0.337,0.336,-0.0344,1.33,-0.197,0.306,-0.057,-0.654,-0.165,-0.373,-0.289,0.159,-0.362
COc1ccc([C@H]2OC[C@@H]3C[C@H](Cc4ccccc4)C(=O)N32)cc1,-0.33,-0.157,-0.598,-0.524 (inactive),0.439,-0.0107,0.212,0.401,0.313,0.0048,0.156,-2.66,0.367,0.106,-0.668,0.188,0.111,-0.113,0.373,1.59
C=CCN1Cc2ccccc2[C@@H]2OC(c3ccc(OCCCO)cc3)=N[C@]2(CC=C)C1=O,1.5,2.15,1.07,-1.25 (inactive),0.862,1.22,0.724,1.48,1.33,1.68,0.139,-1.43,0.718,0.698,-0.0856,0.128,0.0469,0.634,2.02,2.04
CCCC#C[Si](O[C@H](CC)c1cn([C@H](C)c2ccccc2)nn1)(C(C)C)C(C)C,0.2,0.313,-0.212,-0.383 (inactive),0.568,0.588,0.564,0.47,0.285,-0.348,0.691,-0.133,0.3,-0.155,-0.157,-0.124,0.275,0.341,1.54,0.709
CC(C)C(CO)N1C(=O)[C@@H]2C3C(=O)OCCC/C=C\[C@H]3OC23C=CCN(c2ccc4ccccc4c2)C(=O)[C@@H]13 (stereo not given in full),0.552,-0.167,0.375,-0.298 (inactive),0.0329,-1.01,-1.2,-0.602,-0.4,0.791,-0.812,-1.23,-1.43,-0.14,-0.132,-0.0405,-0.0822,0.117,-0.427,-0.287
O=C(NCCN1CCOCC1)[C@@H]1c2ccccc2C(=O)N(Cc2ccccc2Cl)[C@H]1c1ccc(CO)cc1,-0.855,-0.633,-0.803,-0.284 (inactive),-1.16,-0.52,-0.494,0.0801,-0.569,0.823,-0.388,-0.786,-0.341,-0.635,-0.725,0.0491,-0.471,0.414,-0.815,0.27
COc1ccc(C#Cc2ccc3c(c2)[C@]2(C(=O)N3)[C@H](c3ccc(OCCO)cc3)N3[C@H](c4ccccc4)[C@H](c4ccccc4)OC(=O)[C@H]3[C@@H]2C(=O)NC[C@H](O)c2ccccc2)cc1,0.614,0.0477,-0.0975,-0.124 (inactive),0.882,0.72,0.342,1.08,0.301,-0.177,1.43,-2.21,0.428,1.12,-0.126,-0.0462,-0.0146,-0.157,0.64,1.87
COCCOC(=O)N1C(=O)[C@@]2(c3cc(C#CC4=CCCCC4)ccc31)[C@H](C(=O)Nc1nc3ccccc3s1)[C@H]1C(=O)O[C@H](c3ccccc3)[C@H](c3ccccc3)N1[C@@H]2c1ccc(O)cc1,0.61,0.157,-0.0764,0.111 (inactive),0.669,1.28,0.635,0.918,1.11,0.872,1.39,-1.1,0.647,1.07,0.641,-0.15,-0.51,-0.483,0.666,0.42
C=CC[C@H](OC(=O)Nc1ccc(SC)cc1)c1ccc(O)c2ccccc12,0.731,-0.0313,0.296,-2.98 (inactive),0.972,1.29,0.961,1.08,0.778,0.932,1.4,-4.92,0.679,1.28,0.411,-0.0819,0.23,-0.134,0.986,1.78
